# Shown are actives, neighbours in structure and some others; about 4.5% of the full set was active somewhere.
# Rce1 inh: yeast Ras-converting enzyme inhibition | Q03530 | yeast membranes, quenched prenylated peptide cleavage fluorescence | calls only | 0.27% of 290,000 active | AID 2563;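 active = fall in fluorescence gain of 50% or more versus controls, with final raw signal at or below 3038400; inconclusive = same 50% fall but final raw signal above 3038400; inactive = fall in fluorescence gain under 50%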;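 also: plate controls were neutral control wells for no effect and wells lacking membranes for full effect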
# HDAC3 inh: blocks human histone deacetylase 3; O15379; recombinant HDAC3, fluorogenic peptide/trypsin coupled, fluorescence; inhibition, % at 8.3 µM; 0.15% of 320,000 active; in the data active = inhibition above about 26%, passing the limit was not always enough; inconclusive = no clear call, values can overlap the other calls
# Efflux pump inh: inhibitors of Candida antifungal efflux pumps expressed in yeast. S. cerevisiae Candida pump triplex, Nile Red efflux. inhibition, % at 10 µM. 0.44% of 330,000 active;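 active = plate passing quality check with inhibition over a set limit, or well fluorescence over plate mean plus 4 SD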;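 also: Nile Red retained in pooled yeast measured as flow cytometry median fluorescence; 0% = buffer negative control and 100% = Enniatin B positive control; higher means more Nile Red kept so more efflux inhibition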
# ALR H2O2 inh: blocks human ALR sulfhydryl oxidase activity; P55789; purified ALR, DTT oxidation, H2O2 HRP-luminol luminescence; inhibition, % (concentration not given with the values); 3.8% of 290,000 active;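 active = mean replicate inhibition above about 79%, with every replicate also reaching it, limit read from the data; inconclusive = only one of the two criteria met; inactive = mean below limit and not every replicate reaching it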
# GRK2 aptamer HTS: inhibitors of human GRK2 displacing RNA aptamer. AID 488847. 0.59% of 330,000 active. inhibition of aptamer binding, % at 10 µM. bead flow cytometry, FAM-aptamer displacement from GRK2;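 active = inhibition of aptamer binding above 40%, roughly 3 SD of noise, on plates passing a quality check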;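 also: median bead fluorescence of bound FAM aptamer so fluorescent compounds give negative values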
# Target sequence (P25098 whole entry, looked up): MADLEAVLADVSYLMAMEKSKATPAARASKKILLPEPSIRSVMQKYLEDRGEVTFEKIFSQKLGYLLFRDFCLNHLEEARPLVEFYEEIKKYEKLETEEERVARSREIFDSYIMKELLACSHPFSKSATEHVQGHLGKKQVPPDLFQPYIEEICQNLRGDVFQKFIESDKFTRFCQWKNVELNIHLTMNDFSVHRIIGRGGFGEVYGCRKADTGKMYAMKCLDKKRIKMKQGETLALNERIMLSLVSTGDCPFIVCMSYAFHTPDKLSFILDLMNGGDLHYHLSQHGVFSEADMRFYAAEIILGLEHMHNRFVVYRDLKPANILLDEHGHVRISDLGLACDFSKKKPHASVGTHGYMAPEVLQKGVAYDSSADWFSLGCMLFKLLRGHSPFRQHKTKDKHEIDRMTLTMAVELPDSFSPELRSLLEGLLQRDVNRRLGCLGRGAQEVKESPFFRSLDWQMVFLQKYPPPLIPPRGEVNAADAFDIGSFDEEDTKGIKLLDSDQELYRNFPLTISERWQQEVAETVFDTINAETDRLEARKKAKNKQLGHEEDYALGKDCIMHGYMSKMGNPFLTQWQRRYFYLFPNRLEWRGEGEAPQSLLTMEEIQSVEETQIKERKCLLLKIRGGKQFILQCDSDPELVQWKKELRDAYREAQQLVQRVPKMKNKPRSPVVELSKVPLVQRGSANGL
# Rtt109 HAT inh: inhibitors of Candida albicans Rtt109/Vps75 histone acetyltransferase; AID 540336; Q5AAJ8; 0.16% of 330,000 active; purified Rtt109/Vps75, ThioGlo CoA-SH fluorescence, 4 h; inhibition, % at 34.9 µM;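 active = inhibition of at least 50% in every replicate; inconclusive = best replicate reaches 50% inhibition but some replicates fall short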
# Cmpd fluor yeast: flagged as fluorescent in efflux inhibitor counter-screen. S. cerevisiae AD/pABC3, compound fluorescence, flow cytometry. 4% of 1,700 active. fluorescence ratio to DMSO, % at 10 µM. shares compounds with Efflux pump inh;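 active = fluorescence ratio to DMSO above its plate's cutoff, the plate mean ratio plus 5 SD, cut at about 210% in these data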;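 also: unstained yeast with no Nile Red so the signal is compound autofluorescence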
# Mdr1 pump inh: Candida Mdr1 efflux pump inhibition; shares compounds with Efflux pump inh; S. cerevisiae AD/CaMDR1, Nile Red efflux, flow cytometry; inhibition, % at 10 µM; 1% of 1,700 active; AID 588518; in the data active = inhibition above about 26%;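 also: 0% = DMSO vehicle and 100% = reference inhibitor; higher means more Nile Red retained so more efflux inhibition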
# CaCdr2 efflux inh: blocks the Candida albicans Cdr2 efflux pump in yeast | Nile Red retention ratio vs DMSO, % at 10 µM | S. cerevisiae AD/CaCDR2, Nile Red retention, flow cytometry | AID 588520 | 4% of 1,700 active | shares compounds with Efflux pump inh; in the data active = Nile Red retention ratio vs DMSO above about 190%;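 also: higher ratio means more blocking of Cdr2 efflux of the dye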
# CaCdr1 efflux inh: inhibitors of Candida albicans Cdr1 efflux pump; shares compounds with Efflux pump inh; inhibition, % at 10 µM; S. cerevisiae AD/CaCDR1, Nile Red efflux, flow cytometry; 1% of 1,700 active;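 active = inhibition above the screen-wide mean plus twice its standard deviation, cut at about 32% in these data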
# * = called active by the depositor; i = inactive; ? = inconclusive; · = not tested or not shown.
SMILES,Rce1 inh,HDAC3 inh,Efflux pump inh,ALR H2O2 inh,GRK2 aptamer HTS,Rtt109 HAT inh,Cmpd fluor yeast,Mdr1 pump inh,CaCdr2 efflux inh,CaCdr1 efflux inh
COc1cc(/C=C2\SC(=Nc3ccccc3)NC2=O)cc(Cl)c1O,i,?,0,56,5,-13,·,·,·,·
Cc1ccc(-n2nc3c(=O)n(CC(=O)NCc4cccs4)nc(C)c3c2C)cc1,i,-9,0,-1,1,-5,99,0,105,0
COc1ccc(S(=O)(=O)N2CCCC2CNC(=O)C(=O)NCc2ccccc2Cl)cc1 (centres undefined),i,3,0,1,0,5,·,·,·,·
CCOc1ccccc1CN1CCN(Cc2csc(C(C)=O)c2)CC1CCO (centres undefined),i,2,0,19,2,8,·,·,·,·
Cc1cc(Cl)c(OCCCn2ccnc2)c(Br)c1,i,1,16*,-3,0,4,94,0,95,0
O=C(Oc1c(-c2ccccc2)c(=O)n2c3c(cccc13)CC2)c1ccccc1,i,10,0,4,2,·,161,0,91,3
NS(=O)(=O)c1ccc(NC(=O)CSc2nnc(Cc3cccs3)n2-c2ccccc2)cc1,i,2,0,-4,2,10,104,0,97,0
COc1ccc(NC(=O)c2cccn(CC=C(C)C)c2=O)cc1,i,6,0,1,0,-12,·,·,·,·
O=C(COCC(=O)N/N=C/c1ccc(F)cc1)N/N=C/c1ccc(F)cc1,i,0,1.8*,-1,3,-1,94,0,100,0
CC1=C(C)C(c2ccccc2)NC(=S)N1 (centres undefined),i,8,5.5*,3,6,-8,103,0,104,0
O=C(Nc1cccc(F)c1)C1CCCN(S(=O)(=O)c2cnc[nH]2)C1 (centres undefined),i,-15,0,2,0,-2,·,·,·,·
CCC(C)[C@H](N)c1nnc(SCC(=O)Nc2cccc(Cl)c2)o1 (some centres undefined),i,3,0,41,0,·,·,·,·,·
CN(C)CCOc1ccc(-c2c(-c3ccsc3)sc3ccccc23)cc1,·,10,0,-16,0,12,·,·,·,·
CCOC(=O)c1cc2sccc2n1CC(=O)c1ccc2c(c1)OCCO2,i,5,0.5*,-3,0,-1,102,0,95,0
Cc1ccc(C)c(C(=O)NC2CC(C)(C)NC(C)(C)C2)c1,i,-5,0,·,0,-7,·,·,·,·
CC=Cc1cc(OC)c2c(c1)C(C)C(c1ccc(O)c(OC)c1)O2 (centres undefined),·,·,·,·,·,0,·,·,·,·
O=C(O)CC/C(=N\NC(=O)c1ccccc1Br)c1ccccc1,i,-2,18*,0,1,11,103,0,98,0
CC(C)(C)[C@H]1COC(=O)CCCC/C=C\C[C@H](CC(=O)NCCO)C(=O)N1,·,2,0,-5,1,3,·,·,·,·
COc1ccc(NC(=O)c2c[nH]n3c(=O)cc(C4CCN(C(=O)OC(C)(C)C)CC4)nc23)cc1Cl,i,2,1.1*,13,1,-6,109,0,114,0
O=C(C[C@H]1C/C=C\CCC(=O)O[C@@H](c2ccccc2)CNC1=O)NCCO,·,-6,0,-4,0,0,·,·,·,·
O=C(CCCCCN1C(=O)[C@@H]2Cc3ccccc3CN2C1=O)Nc1ccccc1Cl,i,-1,0,-20,2,7,·,·,·,·
CN(C(=O)COc1ncnc2sccc12)C1CCCCC1,·,2,0,·,2,1,·,·,·,·
O=C(NNc1ccccc1)c1ccc(Cl)c(Cl)c1,·,·,·,·,·,4,·,·,·,·
O=C(CCC(=O)OCCCC(F)(F)C(F)(F)F)NC1CCCCC1,i,2,1.4*,1,1,-2,81,0,91,0
C=CCn1c(=O)c2c(nc3n2CC(C)CN3CCc2ccccc2)n(C)c1=O (centres undefined),i,-12,0,14,1,4,·,·,·,·
SMILES,Rce1 inh,HDAC3 inh,Efflux pump inh,ALR H2O2 inh,GRK2 aptamer HTS,Rtt109 HAT inh,Cmpd fluor yeast,Mdr1 pump inh,CaCdr2 efflux inh,CaCdr1 efflux inh
C[C@@]12C(=O)Nc3ccc(Cl)cc3C(=O)N1[C@H]1c3cc(Cl)ccc3OC[C@@H]1[C@@H]2c1ccccc1,·,2,0,2,1,-3,103,0,116,0
COc1ccc(NC(=O)c2ccccc2NC(=O)c2ccco2)c(OC)c1,i,4,0,0,0,7,·,·,·,·
CC1Cc2ccccc2N1C(=O)COC(=O)Cc1ccc(F)cc1 (centres undefined),i,0,0,-4,0,0,·,·,·,·
Cc1cc(NC(=O)CCC(=O)N(CC(=O)NC2CCCC2)Cc2ccc(F)cc2)no1,i,0,0,3,0,8,110,0,114,0
C[C@@H]1CC[C@]2(C(=O)O)CC[C@]3(C)C(=CCC4[C@]56CC[C@@](O)(OC5)C(C)(C)C6CC[C@]43C)C2[C@H]1C (some centres undefined),·,12,1.4*,·,0,2,104,0,204*,0
COc1cc(/C=C2/CC/C(=C/c3ccc(O)c(OC)c3)C2=O)ccc1O,i,3,0.5*,75,1,48,116,0,100,0
Nc1cc(=O)nc(SCC(=O)Nc2ccccc2)n1-c1ccccc1,i,1,0,2,2,3,·,·,·,·
O=C(CSC1=Nc2ccccc2C2=NC(CC(=O)N3CCN(c4ccccc4)CC3)C(=O)N12)NCC1CCCO1 (centres undefined),i,-3,0.8*,-2,2,-3,99,0,101,0
Cc1ccc(NC(=O)CC2NCCNC2=O)cc1 (centres undefined),i,-5,0,-6,1,11,·,·,·,·
COc1cc(CC(=O)OCC(=O)N2CCCCC2)cc(OC)c1OC,i,3,0,0,1,6,·,·,·,·
CCOc1ccccc1NC(=O)CSc1nnc(CNC(=O)c2cccs2)o1,i,?,0,-18,0,7,·,·,·,·
O=C(Nc1ccc(NC(=O)c2ccc(Cl)cc2Cl)cc1)c1cccs1,i,-13,1.3*,2,3,8,98,0,85,0
CC(C)NCCCOc1ccc(Cl)cc1Br,i,-1,1.3*,1,0,-3,98,0,107,0

# Screens from PubChem BioAssay.
